# Data: PubChem BioAssay (EPA / NIEHS)
# Records with an inconclusive call do not appear. Calls of active or inactive are those of the source. Rule for the calls, unless noted: active = hit-call score of the fitted dose curve at least 0.9, where 1 is the maximum; inconclusive = response in the unintended direction; inactive = score below 0.9.
# Key:
# [1] = CEETOX_H295R_MTT_cell_viability: Viability Assessment in the CeeTox HT-H295R MTT Assay (AID 2283718; active = hit-call score of the fitted dose curve at least 0.9, where 1 is the maximum; inactive = score below 0.9;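 for AC50: curve fitted both ways so AC50 may mark viability loss or gain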)
# Summary of the method: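 H295R cells prestimulated 48 h with 10 uM forskolin, then exposed 48 h to test chemical (0.1% DMSO final). Viability by MTT (0.5 mg/ml, 4 h, 37 C), absorbance 570/650 nm; percent change versus DMSO, bidirectional fit.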
# [2] = target: Luciferin 4-monooxygenase (Photinus pyralis) (UniProt P08659); test: CCTE_Simmons_QuantiLum_inhib_2: CCTE's Firefly Luciferase Inhibition Assay, Simmons Lab (AID 2283767);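 for AC50: potency for inhibitors that lower luciferase luminescence relative to DMSO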
# Summary of the method: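 Recombinant firefly luciferase (5 ng/well, 200 mM potassium phosphate with 1 mg/ml BSA) was exposed to 8 concentrations from 5 nM to 87.5 uM (final, 0.5% DMSO) for 30 min at 37C in the dark. Loss of luminescence versus DMSO was read after injecting D-luciferin/ATP-analogue reagent.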
# [3] = ACEA_AR_agonist_AUC_viability: ACEA Biosciences xCELLigence Real-Time Cell Analysis on Androgen Receptor Agonism for Viability (AID 2283775);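 for AC50: viability read 80 hours after compound addition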
# Summary of the method: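 Read-out is area under the impedance curve at 80 h post-dose in 22Rv1 cells, with DMSO as baseline and signal loss taken as reduced viability. Compounds ran in duplicate from 100 uM final.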
# [4] = ACEA_AR_antagonist_AUC_viability: ACEA Biosciences xCELLigence Real-Time Cell Analysis on Androgen Receptor Antagonism for Viability (AID 2283776);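 note: 22Rv1 human prostate cancer cells growing on impedance electrode plates; area under impedance growth curve at 80 h after dosing as viability; hits lower the growth signal relative to DMSO meaning cytotoxicity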
# Summary of the method: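 Impedance read-out (RT-CES): area under growth curve at 80 h post-dose, loss of signal scored vs DMSO baseline. 22Rv1 cells; 8-pt 1:4 series, top 100 uM final, ≤0.5% DMSO; biological duplicate.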
# [5] = target: zebrafish Estrogen Receptor (ESR1), esr1 (gene 259252) (UniProt P57717); test: ATG_zfER1_XSP1: Attagene TRANS-FACTORIAL Multi-Species (XSP1) HepG2 Assay for zebrafish Estrogen Receptor (ESR1) (AID 2283772)
# Summary of the method: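 Transfect HepG2 with GAL4-UAS multi-reporter constructs; treat 24 h (medium carries 3 nM 6-alpha-fluorotestosterone); extract RNA, reverse-transcribe, PCR-amplify, FAM-label, digest with HpaI; resolve by capillary electrophoresis and compare against DMSO baseline.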
# [6] = system: zebrafish Estrogen Receptor (ESR2B), gene 317733; test: ATG_zfER2b_XSP1: Attagene TRANS-FACTORIAL Multi-Species (XSP1) HepG2 Assay for zebrafish Estrogen Receptor (ESR2B) (AID 2283773)
# Summary of the method: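 HepG2 cells transiently transfected with multiple GAL4-UAS reporter units expressing chimeric zebrafish ER2b-Gal4; 24 h chemical exposure with 3 nM 6-alpha-fluorotestosterone present. Reporter mRNA measured by RT-PCR and capillary electrophoresis; gain of signal fitted versus DMSO.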
# [7] = system: frog Estrogen Receptor (ESR2), gene 100174814; test: ATG_frER2_XSP1: Attagene TRANS-FACTORIAL Multi-Species (XSP1) HepG2 Assay for frog Estrogen Receptor (ESR2) (AID 2283774)
# Summary of the method: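 HepG2 cells transiently transfected with GAL4-UAS multiplexed reporter units expressing chimeric NR-Gal4 proteins; reporter mRNA measured 24 h after dosing by RT-PCR, FAM labeling, HpaI digestion and capillary electrophoresis. Gain-of-signal relative to DMSO; 3 nM 6-alpha-fluorotestosterone present.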
# [8] = system: chicken Androgen Receptor (AR), gene 422165; test: ATG_chAR_XSP1: Attagene TRANS-FACTORIAL Multi-Species (XSP1) HepG2 Assay for chicken Androgen Receptor (AR) (AID 2283768)
# Summary of the method: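 HepG2 cells transiently transfected with multiplexed GAL4-UAS reporter units expressing chimeric chicken AR-Gal4; 3 nM 6-alpha-fluorotestosterone for partial AR stimulation; 24 h after dosing, reporter mRNA by RT-PCR and capillary electrophoresis, gain-of-signal versus DMSO.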
# [9] = system: frog Androgen Receptor (AR), gene 399456; test: ATG_frAR_XSP1: Attagene TRANS-FACTORIAL Multi-Species (XSP1) HepG2 Assay for frog Androgen Receptor (AR) (AID 2283770)
# Experimental: ATG_XSP1_multi-species_TRANS is a cell-based, multiplexed assay created by modifying the existing Attagene TRANS-FACTORIAL system to include a panel of nuclear receptors from some or all the following species: human (Homo sapiens), mouse (Mus musculus), frog (Xenopus laevis), zebrafish (Danio rerio), chicken (Gallus gallus), and turtle (Chrysemys picta). The ECOTOX-FACTORIAL format uses HepG2, a human liver cell line, with measurements taken at 24 hours after chemical dosing in a 24-well plate. Xsp1 included 3 nM 6-alpha-fluorotestosterone to partially stimulate the androgen receptor.ATG_frAR_XSP1 is one of 29 assay components measured or calculated from the ATG_XSP1_multi-species_TRANS assay. It is designed to make measurements of mRNA induction, a form of inducible reporter, as detected with fluorescence intensity signals by Reverse transcription polymerase chain reaction (RT-PCR) and Capillary electrophoresis technology.The assay endpoint ATG_frAR_XSP1 was analyzed in the positive analysis fitting direction relative to DMSO as the negative control and baseline of activity. […] Furthermore, this assay endpoint can be referred to as a primary readout, because this assay has produced multiple assay endpoints where this one serves a reporter gene function. […]
# [10] = system: zebrafish Androgen Receptor (AR), gene 100005148; test: ATG_zfAR_XSP1: Attagene TRANS-FACTORIAL Multi-Species (XSP1) HepG2 Assay for zebrafish Androgen Receptor (AR) (AID 2283771)
# Summary of the method: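 HepG2 cells were transiently transfected with a zebrafish AR-GAL4 reporter system and partially stimulated with 3 nM 6-alpha-fluorotestosterone. Reporter mRNA was measured after 24 h dosing by RT-PCR with capillary electrophoresis, and gain-of-signal was fitted relative to DMSO.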
# Sequence of Luciferin 4-monooxygenase (Photinus pyralis) (P08659 whole entry, looked up): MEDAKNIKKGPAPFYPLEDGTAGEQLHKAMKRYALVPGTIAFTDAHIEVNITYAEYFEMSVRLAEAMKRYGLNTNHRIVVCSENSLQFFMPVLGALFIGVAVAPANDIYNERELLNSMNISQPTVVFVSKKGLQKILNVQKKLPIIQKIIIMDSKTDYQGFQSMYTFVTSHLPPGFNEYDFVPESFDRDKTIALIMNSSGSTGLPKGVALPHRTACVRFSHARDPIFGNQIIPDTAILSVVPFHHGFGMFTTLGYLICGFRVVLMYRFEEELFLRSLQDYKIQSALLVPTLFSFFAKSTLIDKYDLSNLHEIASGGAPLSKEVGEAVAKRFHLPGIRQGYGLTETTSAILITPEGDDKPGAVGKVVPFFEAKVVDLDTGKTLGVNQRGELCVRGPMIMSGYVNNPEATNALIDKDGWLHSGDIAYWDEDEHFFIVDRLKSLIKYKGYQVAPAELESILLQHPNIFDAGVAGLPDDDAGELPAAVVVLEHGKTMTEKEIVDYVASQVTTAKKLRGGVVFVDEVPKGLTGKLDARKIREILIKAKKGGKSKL
# Sequence of zebrafish Estrogen Receptor (ESR1), esr1 (gene 259252) (P57717 whole entry, looked up, the tested form may be a part): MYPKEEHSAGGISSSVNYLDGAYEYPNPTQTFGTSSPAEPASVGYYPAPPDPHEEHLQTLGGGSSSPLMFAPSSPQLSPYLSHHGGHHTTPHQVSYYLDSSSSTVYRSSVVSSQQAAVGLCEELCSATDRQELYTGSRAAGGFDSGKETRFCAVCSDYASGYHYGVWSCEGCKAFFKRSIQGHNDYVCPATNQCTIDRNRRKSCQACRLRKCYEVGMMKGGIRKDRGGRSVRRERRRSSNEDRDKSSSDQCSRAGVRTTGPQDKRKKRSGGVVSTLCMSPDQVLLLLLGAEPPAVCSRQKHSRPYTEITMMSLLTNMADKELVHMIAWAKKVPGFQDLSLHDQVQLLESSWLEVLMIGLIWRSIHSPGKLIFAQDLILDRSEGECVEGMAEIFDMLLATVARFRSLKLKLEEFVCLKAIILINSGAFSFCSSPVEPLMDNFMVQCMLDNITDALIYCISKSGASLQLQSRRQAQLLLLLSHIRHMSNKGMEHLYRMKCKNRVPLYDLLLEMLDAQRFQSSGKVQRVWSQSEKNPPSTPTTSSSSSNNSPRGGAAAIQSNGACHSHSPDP
compound,measurement,setting,value
CCCCCCCCCc1ccc(OCCO)cc1,outcome,[1],inactive
same,outcome,[2],inactive
same,AC50,[3],9.26 µM (active)
same,AC50,[4],14.2 µM (active)
Oc1ccc2c(c1)CCC2,outcome,[1],inactive
CSc1ccc(O)cc1C,outcome,[1],inactive
O=C1c2ccccc2C(=O)c2c(Cl)cccc21,outcome,[1],inactive
OCCC(O)CO (stereo unspecified),outcome,[1],inactive
CC(C)(C)c1cc(CCC(=O)NCCCCCCNC(=O)CCc2cc(C(C)(C)C)c(O)c(C(C)(C)C)c2)cc(C(C)(C)C)c1O,outcome,[1],inactive
CCOCOCC,outcome,[1],inactive
CCn1c2ccccc2c2ccccc21,outcome,[1],inactive
CCCCCCCCCCCCC[N+](C)(C)Cc1ccccc1,outcome,[1],inactive
same,outcome,[2],inactive
same,AC50,[3],2.99 µM (active)
same,AC50,[4],3.31 µM (active)
Nc1cccnc1N,outcome,[1],inactive
Nc1c(Br)cc([N+](=O)[O-])cc1Br,AC50,[1],29.7 µM (active)
Cc1cc(O)c(C(C)(C)C)cc1C(C)(C)C,outcome,[1],inactive
Cc1cccc(C)n1,outcome,[1],inactive
CCN(CC)c1ccc(C=O)cc1,outcome,[1],inactive
C[C@]12CC[C@H]3C(=CCc4cc(O)ccc43)[C@@H]1CCC2=O,outcome,[1],inactive
same,AC50,[2],47 µM (active)
same,AC50,[5],0.0231 µM (active)
same,AC50,[6],0.0172 µM (active)
same,AC50,[7],0.0196 µM (active)
same,outcome,[4],inactive
CC1CCCCC1,outcome,[1],inactive
O=C1C=CC(=O)N1c1ccccc1,outcome,[1],inactive
same,outcome,[3],inactive
same,outcome,[4],inactive
O=c1[nH]cccc1O,outcome,[1],inactive
same,outcome,[2],inactive
CN1CN(C)CN(C)C1,outcome,[1],inactive
O=C(c1ccccc1)c1ccc(Cl)cc1,outcome,[1],inactive
CCN(CC)c1ccc(N=Nc2ccccc2)cc1,outcome,[1],inactive
N#Cc1ccccc1O,outcome,[1],inactive
same,outcome,[3],inactive
same,outcome,[4],inactive
CC(C)OC=O,outcome,[2],inactive
same,outcome,[3],inactive
CCOC(=O)C1CC(=O)C(=C(O)C2CC2)C(=O)C1 (stereo unspecified),outcome,[3],inactive
same,outcome,[4],inactive
CC(C)Nc1ccc(NC(C)C)c2c1C(=O)c1ccccc1C2=O,outcome,[3],inactive
same,outcome,[4],inactive
CCCCCCCC/C=C\CCCCCCCC(=O)N(C)CC(=O)O,outcome,[2],inactive
CC(C)(C)c1cc(Cc2cc(C(C)(C)C)c(O)c(C(C)(C)C)c2)cc(C(C)(C)C)c1O,outcome,[2],inactive
same,outcome,[3],inactive
same,outcome,[4],inactive
Cc1ccc(O)c(-n2nc3ccccc3n2)c1,AC50,[2],1.54 µM (active)
same,outcome,[3],inactive
same,outcome,[4],inactive
CCCCC(CC)COC(=O)c1ccc(N(C)C)cc1 (stereo unspecified),outcome,[1],inactive
same,outcome,[3],inactive
same,outcome,[4],inactive
CCCCCCCCn1sc(Cl)c(Cl)c1=O,AC50,[3],21.3 µM (active)
same,outcome,[4],inactive
CCCCCCCC/C=C\CCCCCCCC(=O)OCC(O)CO (stereo unspecified),outcome,[4],inactive
CC(C)(C)c1cc(CCC(=O)OCC(COC(=O)CCc2cc(C(C)(C)C)c(O)c(C(C)(C)C)c2)(COC(=O)CCc2cc(C(C)(C)C)c(O)c(C(C)(C)C)c2)COC(=O)CCc2cc(C(C)(C)C)c(O)c(C(C)(C)C)c2)cc(C(C)(C)C)c1O,outcome,[4],inactive
Cc1ccc(O)cn1,outcome,[2],inactive
CCC(Cc1c(I)cc(I)c(N)c1I)C(=O)O (stereo unspecified),outcome,[3],inactive
same,outcome,[4],inactive
CCCCCCCCCCCCCC[P+](CCCC)(CCCC)CCCC,AC50,[2],83 µM (active)
same,AC50,[3],0.0138 µM (active)
same,AC50,[4],0.0138 µM (active)
Cc1ccc([N+](=O)[O-])c(C)c1,outcome,[3],inactive
CC(=O)CCC(C)C,outcome,[3],inactive
CCCCOC(=O)C(C)O (stereo unspecified),outcome,[3],inactive
same,outcome,[4],inactive
CCN=C1C=CC(=C(c2ccc(N(CC)CC)cc2)c2ccc(N(CC)CC)cc2)c2ccccc21,AC50,[2],7.95 µM (active)
same,outcome,[3],inactive
same,AC50,[4],0.134 µM (active)
CCOC(OCC)OCC,outcome,[3],inactive
same,outcome,[4],inactive
O=C(c1ccccc1)c1ccc(O)cc1O,outcome,[2],inactive
same,AC50,[8],1.98 µM (active)
same,AC50,[9],3.28 µM (active)
same,outcome,[10],inactive
same,AC50,[5],4.2 µM (active)
same,AC50,[6],2.7 µM (active)
same,AC50,[7],1.05 µM (active)
CCN=c1cc2oc3cc(NCC)c(C)cc3c(-c3ccccc3C(=O)OCC)c-2cc1C,AC50,[3],0.0138 µM (active)
same,AC50,[4],0.0138 µM (active)
O=c1cccc[nH]1,outcome,[2],inactive
CCc1cc(Cc2cc(CC)c(N)c(CC)c2)cc(CC)c1N,outcome,[3],inactive
COCCOCCC[Si](C)(O[Si](C)(C)C)O[Si](C)(C)C,outcome,[3],inactive
same,outcome,[4],inactive
